In PubChem BioAssay (NCI) one finds growth data, which are given here for 13 molecules.

Compounds without any hit were thinned out: in the full panel of roughly 83,000, 20% have a hit.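 Single-dose data. Exposure time 48 hours. Values below 10 considered active.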 Unmarked numbers belong to inactive results. The source made the active and inactive calls.

Test systems include SK-MEL-2 melanoma; EKVX NSCLC; SN12C renal; UO-31 renal; TK-10 renal; ACHN renal; CAKI-1 renal; A498 renal; CCRF-CEM leukemia; MOLT-4 leukemia.
Common to all, as to test: NCI-60 one-dose screen, 48 h (100 = growth as untreated, 0 = no growth, -100 = all killed)
What all share (details): 10 µM unless noted

Take `O=S(=O)(NCCNc1cc(-c2c(-c3cccc(O)c3)nc3sccn23)ccn1)c1ccc(C(F)(F)F)cc1`: the growth in the test with SK-MEL-2 melanoma is 43.9%; in the test on EKVX NSCLC, 35.7%; with SN12C renal it was 35.6%; in the test on UO-31 renal it was -71.8% (active); with TK-10 renal, 67.9%; in the test with ACHN renal, 33.2%. For the same molecule, the growth is 29.3% in the test on CAKI-1 renal, 40.2% in the test with A498 renal, 25.4% in the test with CCRF-CEM leukemia and 9.21% (active) in the test with MOLT-4 leukemia.
Turning to `O=C1c2cccc3cccc(c23)C(=O)N1N1C(=O)c2cccc3c(N4CCOCC4)ccc(c23)C1=O`, the growth was 107% with SK-MEL-2 melanoma; 94.1% with EKVX NSCLC; 88.8% in the test with SN12C renal; 68.7% in the test with UO-31 renal; 141% in the test with TK-10 renal; 95% with ACHN renal. The growth in the test on CAKI-1 renal was 87.4%; in the test on A498 renal it was 64.3%; in the test with CCRF-CEM leukemia, 122%; in the test on MOLT-4 leukemia, 108%.
Take `Cc1nc2sc(C(=O)Nc3ccccc3)c(N)c2cc1C(=O)c1ccccc1`: the growth in the test with SK-MEL-2 melanoma is 49.9%; in the test on EKVX NSCLC it was 35.2%; with SN12C renal, 81.5%; in the test on UO-31 renal, 59.5%; with TK-10 renal, 54.7%; with ACHN renal, 51.7%. Besides, the growth in the test on CAKI-1 renal was 35.6%; in the test with A498 renal, -3.88% (active); in the test with CCRF-CEM leukemia, 8.47% (active); with MOLT-4 leukemia it was 31.6%.
As for `Cc1ccc(-c2nc(/C=C3/C(=O)Nc4ccccc43)c3ccccn23)cc1`, the growth in the test with SK-MEL-2 melanoma is 39.3%; in the test with EKVX NSCLC it was 80.1%; with SN12C renal it was 82.6%; with UO-31 renal, 54.3%; with TK-10 renal, 88.9%; in the test with ACHN renal, 16.6%. Further, the growth in the test with CAKI-1 renal is 48.8%; in the test with A498 renal, 104%; in the test on CCRF-CEM leukemia, 84.3%; in the test on MOLT-4 leukemia it was 72.2%.
`COc1ccc(C/C(C)=C(/c2ccc(OCCN3CCCCC3)cc2)c2ccc(OC(=O)NCc3ccccc3)cc2)cc1`: the growth was -86.2% (active) with SK-MEL-2 melanoma; -78.4% (active) in the test on EKVX NSCLC; -88% (active) in the test on SN12C renal; -92.2% (active) in the test with UO-31 renal; -90.7% (active) with TK-10 renal; -100% (active) with ACHN renal. The growth is -95% (active) in the test on CAKI-1 renal, -97.1% (active) in the test on A498 renal, -44.1% (active) in the test on CCRF-CEM leukemia and -53.2% (active) in the test on MOLT-4 leukemia.
Consider `CCCCCCCCCCCCCCCCCCOc1ccccc1CC(=O)NCC[N+]1(C)CCCC1`, for which the growth with SK-MEL-2 melanoma is 62.4%; with EKVX NSCLC it was 92%; in the test on SN12C renal, 29.8%; with UO-31 renal, 85.1%; with TK-10 renal, 25.9%; in the test with ACHN renal it was 95.8%. In addition, the growth in the test on CAKI-1 renal was 74%; with A498 renal, 71.5%; in the test with CCRF-CEM leukemia, 18.8%; in the test on MOLT-4 leukemia, 14%.
As for `O=c1oc2ccccc2cc1C1=NN=C(SCc2ccccc2)SC1`, the growth in the test with SK-MEL-2 melanoma was 116%; in the test with EKVX NSCLC it was 101%; with SN12C renal it was 103%; with UO-31 renal, 73.7%; in the test with TK-10 renal it was 108%; in the test on ACHN renal, 96.9%. Moreover, the growth was 87.4% in the test on CAKI-1 renal, 119% in the test with A498 renal, 95.3% with CCRF-CEM leukemia and 97% in the test on MOLT-4 leukemia.
Turning to `CC1(C)CCC(S(=O)(=O)c2ccc3c(c2)/C(=N\O)c2cc(S(=O)(=O)N4CCC(O)(c5cccc(C(F)(F)F)c5)CC4)ccc2-3)CC1`, the growth in the test on SK-MEL-2 melanoma was -90.2% (active); in the test with EKVX NSCLC it was -33.4% (active); with SN12C renal it was 3.73% (active); in the test with UO-31 renal, 45.6%; in the test on TK-10 renal, -35.7% (active); in the test on ACHN renal it was -13.3% (active). For the same molecule, the growth with CAKI-1 renal is -37.7% (active); in the test on A498 renal, -51.5% (active); with CCRF-CEM leukemia it was -58.4% (active); in the test on MOLT-4 leukemia it was -69.2% (active).
For the molecule `CC1Cc2c(Cl)ncnc2N(C)c2ccc(F)cc21` (stereo not given), the growth in the test with SK-MEL-2 melanoma was 110%; in the test with EKVX NSCLC, 87.6%; with SN12C renal, 106%; in the test with UO-31 renal it was 79.6%; in the test on TK-10 renal it was 98.9%; with ACHN renal, 103%. Further, the growth is 91% in the test with CAKI-1 renal, 101% in the test with A498 renal, 95.6% in the test with CCRF-CEM leukemia and 89.2% in the test with MOLT-4 leukemia.
`O=[N+]([O-])/C(=C/C=C/c1ccccc1)c1ccccc1`: the growth in the test on SK-MEL-2 melanoma was 86.5%; in the test on EKVX NSCLC, 92.7%; in the test with SN12C renal, 66.5%; in the test on UO-31 renal, -44.4% (active); in the test with TK-10 renal, 91.1%; in the test with ACHN renal, 10.6%. Moreover, the growth is 51.2% in the test on CAKI-1 renal, 50.4% with A498 renal, 36.5% with CCRF-CEM leukemia and 34.4% in the test on MOLT-4 leukemia.
As for `CC(C)N1CCN(Cc2ccc3c(NNC(=O)c4ccccc4)nc4cc(F)ccc4n23)CC1`, the growth was 59.6% in the test with SK-MEL-2 melanoma; 18.1% with EKVX NSCLC; 17.3% with SN12C renal; 8.43% (active) in the test with UO-31 renal; 36.2% with TK-10 renal; 10.8% with ACHN renal. Besides, the growth in the test with CAKI-1 renal is 12.5%; with A498 renal, -15.8% (active); in the test with CCRF-CEM leukemia, 10.8%; in the test with MOLT-4 leukemia, 11.7%.
Regarding `CCCCN[C@H]1CC[C@@]2(C)[C@@H](CC[C@@]3(C)[C@H]2[C@H](O)C[C@H]2/C(=C(\CCC=C(C)C)C(=O)OC)[C@@H](OC(C)=O)C[C@@]23C)[C@@H]1C`, the growth in the test with SK-MEL-2 melanoma was 106%; with EKVX NSCLC, 96.9%; with SN12C renal it was 94.6%; in the test with UO-31 renal it was 81.5%; in the test on TK-10 renal, 97.4%; with ACHN renal, 91.7%. For the same molecule, the growth in the test with CAKI-1 renal is 90.6%; in the test on A498 renal, 97.7%; in the test on CCRF-CEM leukemia, 41.3%; with MOLT-4 leukemia, 10.6%.
For `O=C1/C(=C/c2ccc(-c3ccc(Br)cc3)o2)SC(=S)N1CCc1ccc(O)cc1`, the growth in the test with SK-MEL-2 melanoma was 2.89% (active); with EKVX NSCLC, 77.2%; in the test on SN12C renal, 69.6%; in the test with UO-31 renal, 39.9%; in the test with TK-10 renal, 87%; with ACHN renal, 83.9%. The growth in the test with CAKI-1 renal is 39.1%; in the test with A498 renal, 64.7%; in the test with CCRF-CEM leukemia, 21.7%; with MOLT-4 leukemia, 33.6%.
